Reference: the supplement of paper PMC10849652
Of roughly 7,900 targets only a part is listed; those with a hit were picked by preference. About 0.6% of all pairs of compound and target were hits. Unmarked numbers belong to inactive results.

Assays:
Experiment in all cases: log2 fold change, soluble protein after heating vs DMSO (PISA); higher = thermal stabilisation; K562 cells, 10 uM, 30 min; active = over 0.2 and 3.5 SD of the protein, either way, in both replicates (recomputed)
[1] = compound: CN1CCN(CCOc2cc(OC3CCOCC3)c3c(Nc4c(Cl)ccc5c4OCO5)ncnc3c2)CC1 [saracatinib]
In short: (§1)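 K562 cells at 2×10^6 cells/mL were treated with 10 μM compound for 30 min. Aliquots were heated for 3 min across 48°C-58°C, pooled, and extracted in PBS with 0.5% NP-40 at 4°C; soluble protein was the supernatant after 21,000xg for 90 min. Soluble protein was quantified by TMTpro 16plex LC-MS/MS with channel sums equalised, and reported as log2 fold change in thermal stability against DMSO controls, with values from duplicates.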

[2] = compound: CN1CC[C@H](c2c(O)cc(O)c3c(=O)cc(-c4ccccc4Cl)oc23)[C@H](O)C1 [alvocidib]
In short: as §1

[3] = compound: CNc1nc(-c2ccc3c(N)n[nH]c3c2)cc(N2C[C@@H](C(=O)NC3CCCCC3)CC[C@H]2C)n1
In short: as §1

[4] = compound: COC1=CC=C(C=C1)CN2C=CC3=C2C=C(C=C3)C(=O)NO
In short: as §1

[5] = compound: CO[C@H]1C[C@@H]2CC[C@@H](C)[C@@](O)(O2)C(=O)C(=O)N2CCCC[C@H]2C(=O)O[C@H]([C@H](C)C[C@@H]2CC[C@H](n3cnnn3)[C@H](OC)C2)CC(=O)[C@H](C)/C=C(\C)[C@@H](O)[C@@H](OC)C(=O)[C@H](C)C[C@H](C)/C=C/C=C/C=C/1C [zotarolimus]
In short: as §1

[6] = compound: COc1cc(C(=O)O)ccc1NC(=O)[C@@H]1N[C@@H](CC(C)(C)C)[C@](C#N)(c2ccc(Cl)cc2F)[C@H]1c1cccc(Cl)c1F [idasanutlin]
In short: as §1

[7] = compound: COc1cc(Nc2ncc3c(n2)-c2ccc(Cl)cc2C(c2c(F)cccc2OC)=NC3)ccc1C(=O)O [alisertib]
In short: as §1

[8] = compound: COc1cc2ncnc(Nc3ccc(F)c(Cl)c3)c2cc1OCCCN1CCOCC1 [gefitinib]
In short: as §1

[9] = compound: COc1cccc2cc(-c3nc([C@H]4CC[C@H](C(=O)O)CC4)n4ncnc(N)c34)[nH]c12
In short: as §1

[10] = compound: CN1CCc2c(c3ccccc3n2Cc2ccc(C(=O)NO)cc2)C1 [Tubastatin A]
In short: as §1

[11] = compound: CNC(=O)c1ccc(Nc2ncc(C(F)(F)F)c(NCc3nccnc3N(C)S(C)(=O)=O)n2)cc1 [defactinib]
In short: as §1

[12] = compound: COC(=O)[C@H](CCSC)NC(=O)C1=C(C=C(C=C1)NC[C@H](CS)N)C2=CC=CC=C2
In short: as §1

[13] = compound: COc1cc2nc(-c3cc(F)ccc3O)nc(N[C@@H]3CNC[C@H]3C(C)(C)O)c2cc1OC
In short: as §1

[14] = compound: CS(=O)(=O)CCNCc1ccc(-c2ccc3ncnc(Nc4ccc(OCc5cccc(F)c5)c(Cl)c4)c3c2)o1 [lapatinib]
In short: as §1

[15] = compound: CS(=O)(=O)N1CCN(Cc2cc3nc(-c4cccc5[nH]ncc45)nc(N4CCOCC4)c3s2)CC1 [pictilisib]
In short: as §1

[16] = compound: CN1CCN(c2nc(C3=C(c4c[nH]c5ccccc45)C(=O)NC3=O)c3ccccc3n2)CC1 [sotrastaurin]
In short: as §1

[17] = compound: CNC(=O)C1=CC=CC=C1NC2=NC(=NC=C2Cl)NC3=C(C=C(C=C3)N4CCOCC4)OC
In short: as §1

[18] = compound: CNCc1ccc(-c2[nH]c3cc(F)cc4c3c2CCNC4=O)cc1 [rucaparib]
In short: as §1

[19] = compound: COC(=O)N[C@@H](C)CNc1nccc(-c2cn(C(C)C)nc2-c2cc(Cl)cc(NS(C)(=O)=O)c2F)n1 [encorafenib]
In short: as §1

[20] = compound: CON(C)C(=O)N1N=C(c2cc(F)ccc2F)S[C@@]1(CCCN)c1ccccc1 [filanesib]
In short: as §1

Sequence of UniProt O60749 (O60749 whole entry, looked up): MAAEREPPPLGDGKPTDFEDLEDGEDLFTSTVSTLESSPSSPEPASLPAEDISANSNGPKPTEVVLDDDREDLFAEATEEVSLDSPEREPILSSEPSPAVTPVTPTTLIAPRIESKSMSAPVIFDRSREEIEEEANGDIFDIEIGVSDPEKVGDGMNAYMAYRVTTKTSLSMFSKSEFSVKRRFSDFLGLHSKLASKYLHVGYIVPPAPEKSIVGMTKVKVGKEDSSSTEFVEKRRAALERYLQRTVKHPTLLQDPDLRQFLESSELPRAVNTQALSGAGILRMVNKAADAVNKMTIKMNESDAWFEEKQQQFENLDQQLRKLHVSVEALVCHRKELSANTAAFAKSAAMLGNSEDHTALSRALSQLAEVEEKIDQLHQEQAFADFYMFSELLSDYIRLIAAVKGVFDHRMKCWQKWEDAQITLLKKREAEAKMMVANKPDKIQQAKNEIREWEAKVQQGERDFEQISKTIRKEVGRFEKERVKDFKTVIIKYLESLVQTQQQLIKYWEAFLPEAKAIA
Sequence of UniProt P35711 (P35711 whole entry, looked up): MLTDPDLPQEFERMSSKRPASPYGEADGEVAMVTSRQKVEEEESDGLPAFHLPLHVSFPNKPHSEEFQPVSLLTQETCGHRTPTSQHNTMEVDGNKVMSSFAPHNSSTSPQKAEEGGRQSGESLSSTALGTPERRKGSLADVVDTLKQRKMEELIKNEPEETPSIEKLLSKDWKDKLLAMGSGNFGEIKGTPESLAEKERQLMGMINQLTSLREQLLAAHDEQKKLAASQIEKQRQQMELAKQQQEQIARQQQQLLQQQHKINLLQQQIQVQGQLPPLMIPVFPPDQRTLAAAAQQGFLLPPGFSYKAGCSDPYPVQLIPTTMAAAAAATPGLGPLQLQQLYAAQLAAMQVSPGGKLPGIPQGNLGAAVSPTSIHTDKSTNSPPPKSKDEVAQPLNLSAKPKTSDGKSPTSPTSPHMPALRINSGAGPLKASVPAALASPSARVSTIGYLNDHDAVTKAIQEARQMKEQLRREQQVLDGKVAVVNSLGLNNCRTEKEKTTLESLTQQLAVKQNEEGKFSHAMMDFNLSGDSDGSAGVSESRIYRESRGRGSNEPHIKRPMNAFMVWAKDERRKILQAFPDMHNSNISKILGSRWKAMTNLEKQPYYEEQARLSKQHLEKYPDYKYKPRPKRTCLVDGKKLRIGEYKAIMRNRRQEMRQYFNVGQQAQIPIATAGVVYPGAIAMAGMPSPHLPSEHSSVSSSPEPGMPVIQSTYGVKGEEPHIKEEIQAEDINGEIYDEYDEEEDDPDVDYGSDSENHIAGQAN
Sequence of UniProt O60271 (O60271 whole entry, looked up): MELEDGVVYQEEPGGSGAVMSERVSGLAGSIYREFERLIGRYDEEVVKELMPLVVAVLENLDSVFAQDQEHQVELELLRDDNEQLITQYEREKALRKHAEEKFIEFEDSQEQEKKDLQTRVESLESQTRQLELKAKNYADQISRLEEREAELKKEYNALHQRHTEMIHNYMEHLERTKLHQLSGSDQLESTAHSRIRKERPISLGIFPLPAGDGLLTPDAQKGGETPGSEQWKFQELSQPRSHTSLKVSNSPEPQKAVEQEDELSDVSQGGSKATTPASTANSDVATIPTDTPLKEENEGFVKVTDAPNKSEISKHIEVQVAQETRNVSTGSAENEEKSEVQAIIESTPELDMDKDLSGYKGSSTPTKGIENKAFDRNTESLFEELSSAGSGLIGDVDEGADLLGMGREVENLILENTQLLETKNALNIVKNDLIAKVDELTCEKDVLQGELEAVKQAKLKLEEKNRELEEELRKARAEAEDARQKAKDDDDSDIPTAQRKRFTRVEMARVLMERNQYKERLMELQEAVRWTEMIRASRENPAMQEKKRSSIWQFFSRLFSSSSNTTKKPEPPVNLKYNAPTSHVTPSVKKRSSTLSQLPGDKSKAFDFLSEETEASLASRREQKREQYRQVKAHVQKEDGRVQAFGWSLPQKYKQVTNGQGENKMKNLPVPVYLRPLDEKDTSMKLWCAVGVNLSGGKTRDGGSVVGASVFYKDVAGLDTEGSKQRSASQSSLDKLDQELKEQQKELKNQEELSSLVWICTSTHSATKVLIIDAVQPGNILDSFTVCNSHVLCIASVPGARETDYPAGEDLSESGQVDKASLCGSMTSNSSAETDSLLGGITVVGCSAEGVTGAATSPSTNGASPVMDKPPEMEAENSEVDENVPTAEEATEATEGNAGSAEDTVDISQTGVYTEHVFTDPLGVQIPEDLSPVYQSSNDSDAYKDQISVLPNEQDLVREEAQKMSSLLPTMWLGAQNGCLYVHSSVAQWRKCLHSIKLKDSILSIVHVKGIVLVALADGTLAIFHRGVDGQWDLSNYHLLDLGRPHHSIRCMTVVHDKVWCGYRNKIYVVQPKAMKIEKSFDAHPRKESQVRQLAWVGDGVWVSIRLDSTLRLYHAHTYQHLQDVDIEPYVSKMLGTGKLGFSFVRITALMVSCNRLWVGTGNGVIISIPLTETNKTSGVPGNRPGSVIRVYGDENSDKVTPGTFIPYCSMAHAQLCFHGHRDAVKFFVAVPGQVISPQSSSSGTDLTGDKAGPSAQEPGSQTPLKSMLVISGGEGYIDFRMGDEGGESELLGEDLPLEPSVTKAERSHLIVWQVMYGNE
Sequence of UniProt Q96BZ9 (Q96BZ9 whole entry, looked up): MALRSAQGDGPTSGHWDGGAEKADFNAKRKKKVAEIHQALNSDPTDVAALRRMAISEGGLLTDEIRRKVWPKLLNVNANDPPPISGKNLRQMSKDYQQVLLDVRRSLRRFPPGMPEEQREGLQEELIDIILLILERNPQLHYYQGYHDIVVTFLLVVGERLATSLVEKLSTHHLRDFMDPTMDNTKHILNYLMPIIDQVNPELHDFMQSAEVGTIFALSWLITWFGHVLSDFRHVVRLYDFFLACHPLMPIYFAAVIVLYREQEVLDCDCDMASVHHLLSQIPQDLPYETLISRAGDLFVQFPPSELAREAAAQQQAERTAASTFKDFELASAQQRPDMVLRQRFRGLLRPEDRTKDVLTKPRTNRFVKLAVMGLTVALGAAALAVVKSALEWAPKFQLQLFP
Sequence of UniProt Q9NXE4 (Q9NXE4 whole entry, looked up): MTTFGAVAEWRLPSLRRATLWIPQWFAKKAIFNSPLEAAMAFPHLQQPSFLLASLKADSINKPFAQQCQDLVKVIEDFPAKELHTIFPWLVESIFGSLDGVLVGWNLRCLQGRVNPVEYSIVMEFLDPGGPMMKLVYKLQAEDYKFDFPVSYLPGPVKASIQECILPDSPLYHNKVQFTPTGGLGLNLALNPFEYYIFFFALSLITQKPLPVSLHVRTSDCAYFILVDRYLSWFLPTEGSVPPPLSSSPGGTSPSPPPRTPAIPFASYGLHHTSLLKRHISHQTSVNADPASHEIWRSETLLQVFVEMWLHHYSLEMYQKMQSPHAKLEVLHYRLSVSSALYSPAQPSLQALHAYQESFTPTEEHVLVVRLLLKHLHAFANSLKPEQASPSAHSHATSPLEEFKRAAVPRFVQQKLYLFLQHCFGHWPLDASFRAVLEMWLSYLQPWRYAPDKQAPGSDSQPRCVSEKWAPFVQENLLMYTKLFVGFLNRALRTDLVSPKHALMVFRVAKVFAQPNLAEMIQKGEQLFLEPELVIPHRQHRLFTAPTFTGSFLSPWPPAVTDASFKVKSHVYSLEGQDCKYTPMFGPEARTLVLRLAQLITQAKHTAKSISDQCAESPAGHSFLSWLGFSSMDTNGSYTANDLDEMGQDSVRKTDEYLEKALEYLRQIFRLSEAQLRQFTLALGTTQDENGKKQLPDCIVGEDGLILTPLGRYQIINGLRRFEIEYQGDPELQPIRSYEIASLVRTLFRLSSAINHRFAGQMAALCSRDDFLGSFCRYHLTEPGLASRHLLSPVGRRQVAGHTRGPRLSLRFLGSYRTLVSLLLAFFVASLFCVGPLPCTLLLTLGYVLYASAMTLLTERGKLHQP
Sequence of UniProt Q92581 (Q92581 whole entry, looked up): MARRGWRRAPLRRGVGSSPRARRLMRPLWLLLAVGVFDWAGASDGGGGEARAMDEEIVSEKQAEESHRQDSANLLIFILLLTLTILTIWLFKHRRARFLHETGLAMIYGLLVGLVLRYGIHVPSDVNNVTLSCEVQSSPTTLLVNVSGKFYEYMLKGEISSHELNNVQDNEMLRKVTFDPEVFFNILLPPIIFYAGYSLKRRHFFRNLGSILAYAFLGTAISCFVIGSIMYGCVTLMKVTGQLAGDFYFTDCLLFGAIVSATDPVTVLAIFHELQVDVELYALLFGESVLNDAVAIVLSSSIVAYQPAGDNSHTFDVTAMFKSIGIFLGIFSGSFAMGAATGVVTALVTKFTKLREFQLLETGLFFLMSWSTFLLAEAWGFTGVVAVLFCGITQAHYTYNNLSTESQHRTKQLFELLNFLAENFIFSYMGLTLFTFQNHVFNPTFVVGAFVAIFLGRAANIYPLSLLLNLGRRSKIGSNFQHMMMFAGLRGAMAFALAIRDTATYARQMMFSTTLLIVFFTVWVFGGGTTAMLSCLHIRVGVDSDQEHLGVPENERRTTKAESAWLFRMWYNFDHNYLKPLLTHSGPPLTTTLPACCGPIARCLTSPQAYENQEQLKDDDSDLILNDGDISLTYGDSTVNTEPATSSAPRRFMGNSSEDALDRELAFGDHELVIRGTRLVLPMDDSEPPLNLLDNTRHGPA
Sequence of UniProt Q969S0 (Q969S0 whole entry, looked up): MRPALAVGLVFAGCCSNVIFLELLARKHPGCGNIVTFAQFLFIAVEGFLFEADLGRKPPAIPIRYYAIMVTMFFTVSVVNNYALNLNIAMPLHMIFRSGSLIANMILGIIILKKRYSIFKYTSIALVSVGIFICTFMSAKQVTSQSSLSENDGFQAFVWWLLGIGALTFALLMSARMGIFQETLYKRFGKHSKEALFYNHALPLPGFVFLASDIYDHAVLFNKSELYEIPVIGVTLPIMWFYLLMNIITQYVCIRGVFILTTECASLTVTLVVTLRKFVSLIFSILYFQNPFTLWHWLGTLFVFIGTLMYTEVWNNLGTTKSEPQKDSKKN
Sequence of UniProt Q9BYN0 (Q9BYN0 whole entry, looked up): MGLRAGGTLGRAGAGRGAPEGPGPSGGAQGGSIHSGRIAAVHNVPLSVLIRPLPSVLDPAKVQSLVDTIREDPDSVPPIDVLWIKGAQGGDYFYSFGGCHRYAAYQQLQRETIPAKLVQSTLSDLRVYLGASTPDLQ

Row | Target | log2 fold change [1] | log2 fold change [2] | log2 fold change [3] | log2 fold change [4] | log2 fold change [5] | log2 fold change [6] | log2 fold change [7] | log2 fold change [8] | log2 fold change [9] | log2 fold change [10] | log2 fold change [11] | log2 fold change [12] | log2 fold change [13] | log2 fold change [14] | log2 fold change [15] | log2 fold change [16] | log2 fold change [17] | log2 fold change [18] | log2 fold change [19] | log2 fold change [20]
1 | THAP9 (UniProt Q9H5L6) | 0.039 | -0.087 | 0.186 | 0.434 | -0.139 | 0.008 | -0.068 | -0.142 | 0.011 |  |  |  |  |  |  |  |  |  |  | 
2 | SMPD4 isoform 2 (UniProt Q9NXE4) | 0.028 | -0.07 | 0.02 | -0.011 | 0.043 | -0.16 | -0.117 |  | 0.003 | -0.054 | 0.094 | -0.19 | -0.308 | 0.131 | -0.108 |  |  |  |  | 
3 | SPAG9 isoform 4 (UniProt O60271) |  | 0.037 |  | -0.02 | -0.076 | -0.006 | 0.062 | -0.007 | -0.112 | -0.103 | 0.018 | 0.088 |  |  |  | -0.171 | 0.081 | 0.113 | 0.022 | 0.078
4 | TBK1 (UniProt Q9UHD2) | -0.026 |  | -0.013 | -0.06 | -0.037 | 0.046 | 0.064 | -0.098 | 0.08 | -0.014 | 0.079 | 0.001 | 0.087 | -0.018 | 0.009 | -0.063 | 0.536 (active) | 0.106 | 0.049 | 0.05
5 | SRC isoform 2 (UniProt P12931) |  | -0.061 | 0.007 | 0.197 | -0.123 | 0.119 | 0.01 |  | 0.219 | -0.108 | -0.077 | 0.188 | 0.017 | 0.088 | 0.113 | -0.167 | -0.069 | -0.343 | 0.082 | 0.229
6 | TK1 (UniProt K7ERV3) | 0.037 | -0.009 | -0.058 |  | -0.034 | -0.075 | 0.121 | 0.026 | 0 | -0.013 | 0 | -0.003 | -0.107 | -0.107 | 0.102 | 0.011 |  |  |  | 0.005
7 | SRXN1 (UniProt Q9BYN0) |  | 0.015 |  | 0.406 | 0.022 | -0.028 | 0.098 | 0.012 | 0.001 | 0.209 | -0.283 | 0.022 | -0.036 | 0.151 | -0.562 (active) | 0.019 |  | 0.111 | -0.008 | 0.076
8 | SLC35B4 (UniProt Q969S0) |  |  |  | -0.076 |  | 0.027 | 0.032 | 0.149 | 0.076 | 0.014 | 0.086 | -0.146 |  |  |  | 0.012 | 0.046 | 0.036 | -0.015 | -0.119
9 | SPIRE1 (UniProt Q08AE8) |  | 0.153 |  | -0.509 (active) | -0.051 | -0.023 | -0.033 | -0.013 | 0.049 | 0.141 | 0.047 | -0.074 |  |  | 0.188 |  | -0.166 | 0.035 | -0.105 | 
10 | SRSF9 (UniProt Q13242) | 0.022 | 0.27 | 0.097 | -0.088 | -0.026 | 0.297 | -0.118 | -0.068 | -0.128 |  | 0.276 | -0.024 | -0.09 | 0.155 | -0.036 | -0.015 | -0.145 | 0.376 | 0.149 | 0.378
11 | SLC9A6 isoform 3 (UniProt Q92581) | 0.128 | -0.044 | -0.107 |  | -0.051 | 0.098 |  |  |  | 0.04 |  |  | 0.055 | -0.072 |  |  | 0.104 | 0.165 | -0.162 | 
12 | SREBF1 isoform 4 (UniProt P36956) | 0.077 |  | 0.045 | -0.089 |  |  | -0.014 |  | 0.098 |  |  |  |  |  |  |  | 0.033 | -0.164 | 0.044 | 
13 | TBC1D2 (UniProt Q9BYX2) |  |  |  |  |  | 0.016 | -0.053 |  | -0.211 |  |  |  |  |  | -0.097 |  |  | 0.264 | 0.122 | 
14 | SNX2 isoform 2 (UniProt O60749) | -0.002 | -0.078 | 0.176 | 0.258 | 0.022 | -0.054 |  |  |  |  | -0.155 | 0.097 | 0.462 | 0.041 |  | 0.003 |  | 0.024 | -0.141 | -0.234
15 | SLC8B1 (UniProt Q6J4K2) | 0.036 | 0.012 | -0.176 | 0.044 | -0.097 | -0.034 |  |  |  |  | 0.029 | -0.028 | 0.132 | 0.066 | 0.016 |  | -0.019 |  |  | 
16 | TBC1D20 isoform 3 (UniProt Q96BZ9) |  | -0.428 |  | 0.026 | 0.136 | -0.184 | -0.089 | 0.148 | -0.032 |  | -0.044 | -0.068 | 0.102 | -0.03 | -0.073 | 0.053 | 0.004 | 0.05 | 0.074 | -0.023
17 | SSBP4 (UniProt U3KPY3) |  |  |  |  |  |  | 0.023 |  | 0.212 |  | -0.189 | -0.121 |  |  |  |  |  |  |  | 
18 | SOX5 (UniProt P35711) |  | -0.163 |  | -0.087 | -0.058 | 0.006 | -0.089 | -0.012 | 0.105 | 0.263 | -0.224 | 0.064 | -0.055 | 0.051 |  | -0.014 | -0.053 |  |  | -0.08
19 | SYK (UniProt P43405) | -0.151 | -0.168 | 0.03 | 0.085 | 0.066 | 0.25 |  |  |  | 0.355 | 0.249 | -0.012 | 0.204 | 0.06 |  |  | -0.113 | 0.258 | 0.112 | 
